# Reference: patent US20210230599, “STEM-LOOP COMPOSITIONS AND METHODS FOR INHIBITING INTERLEUKIN-8” (VITRISA THERAPEUTICS, INC., published 2021)
# Target: Interleukin-8 (IL8, CXCL8), C-terminal His-tagged (Homo sapiens, UniProt P10145 SEQ:1-72)
# Test: competition; competition TR-FRET; Aptamer 116 variant
# Settings: tags: C-terminal His (Sino Biological); stem-loop; ssRNA; 2'-F G except 2'-OMe G at X (CGGU-GGGA-AACGU-GAGAU-GGXUU-GCCG); 2'-OMe A,C,U; 5' C6NH2; 3' idT
# Text: 2′OMe modifications may impart higher duplex stability, increased metabolic stability in serum and vitreous, and may have greater coupling efficiency during synthesis compared to 2′F-containing nucleotides. The use of these nucleotides may also avoid the potential loss of the 2′F group during production, which can happen during deprotection steps and exposure to heat. To probe the effect of 2′F-G to 2′OMe-G substitution on target binding, variants of Aptamer 116 and 212 were synthesized where 2′F-G was selectively substituted with 2′OMe-G (Table 49) and assayed for activity by competition TR-FRET using ALEXA FLUOR® 647-labeled parent Aptamer 212. 2′OMe-G replacements were well tolerated in all positions of stem S1 (Aptamers 242-248).
row,Sequence,binding signal
1,CGGUGGGAAACGUGAGAUGGGUUGCCG [listing 1 of 4 here],> 10 fold worse than Aptamer 212

# Same assay, conditions: tags: C-terminal His (Sino Biological); stem-loop; ssRNA; 2'-F G except 2'-OMe G at X (CGGU-GGGA-AACGU-GAGAU-GXGUU-GCCG); 2'-OMe A,C,U; 5' C6NH2; 3' idT
row,Sequence,binding signal
1,CGGUGGGAAACGUGAGAUGGGUUGCCG [listing 2 of 4 here],> 10 fold worse than Aptamer 212

# Same assay, conditions: tags: C-terminal His (Sino Biological); stem-loop; ssRNA; 2'-F G except 2'-OMe G at X (CGGU-GGGA-AACGU-GAGAU-XGGUU-GCCG); 2'-OMe A,C,U; 5' C6NH2; 3' idT
row,Sequence,binding signal
1,CGGUGGGAAACGUGAGAUGGGUUGCCG [listing 3 of 4 here],> 10 fold worse than Aptamer 212

# Same assay, conditions: tags: C-terminal His (Sino Biological); stem-loop; ssRNA; 2'-F G except 2'-OMe G at X (CGGU-GGGA-AACXU-GAGAU-GGGUU-GCCG); 2'-OMe A,C,U; 5' C6NH2; 3' idT
row,Sequence,binding signal
1,CGGUGGGAAACGUGAGAUGGGUUGCCG [listing 4 of 4 here],> 10 fold worse than Aptamer 212
